{
  "source": "PubChem BioAssay AID463173",
  "about": "(ICCB-Longwood Screening Facility, Harvard Medical School, 2010)",
  "note": "In all, about 52,000 compounds went through this assay and about 4,300 (8.3%) were called active. For the sample, actives were picked, then their nearest neighbours and some compounds at random. Unmarked numbers belong to inactive results. No stated cut-off is given here; in the data, active means survival mostly below about 52% (no sharp cut-off); inactive means mostly above about 56%.",
  "data": [
    {"system": "DeltatarO mutant", "test": "growth inhibition of S. aureus wild type versus tarO mutant, primary screen, teichoic acid synthesis inhibitors, RN4220, OD600 (AID 463173)", "conditions": "OD600, 18 h, stronger effect = lower value, screened at 18.75 µg/mL (by protocol)", "values": [
      {"smiles": "CCOC(=O)Cn1cc2c(c1-c1ccc(Cl)cc1)c(=O)n(C)c(=O)n2C", "survival": "60%"},
      {"smiles": "CCOc1ccc(S(=O)(=O)N(CC(=O)Nc2ccc3c(c2)OCO3)c2ccc(C)cc2)cc1", "survival": "50%"},
      {"smiles": "Nc1c(C(=O)Nc2ccc(C(F)(F)F)cc2)sc2nc(-c3cccs3)ccc12", "survival": "70%"},
      {"smiles": "CCc1ccc(-c2nn(CC(=O)NCc3ccccc3)c3c2cnc2ccc(F)cc23)cc1", "survival": "92%"},
      {"smiles": "CCOc1ccccc1CNC(=O)CN1C(=O)CCn2nc(-c3cn(C)c4ccccc34)cc21", "survival": "66%"},
      {"smiles": "COc1ccc(CNC(=O)CN2C(=O)CCn3nc(-c4cn(C)c5ccccc45)cc32)cc1", "survival": "96%"},
      {"smiles": "CCOc1ccc(CNC(=O)CN2C(=O)CCn3nc(-c4cn(C)c5ccccc45)cc32)cc1OC", "survival": "-4% (active)"},
      {"smiles": "CCc1ccccc1NC(=O)CSc1nnc(-c2ccc(OC)cc2)s1", "survival": "80%"},
      {"smiles": "Cc1ccc(C(=O)Nc2ccc3nc(SCC(=O)N4CCCc5ccccc54)sc3c2)cc1", "survival": "80%"},
      {"smiles": "CCOc1ccc(CNc2cc(C)nc3nc(-c4cccc(C)c4)nn23)cc1OC", "survival": "95%"},
      {"smiles": "CCCCN(CC)CCCNC(=O)CN1C(=O)CSc2ccc(S(=O)(=O)N3CCOCC3)cc21", "survival": "97%"},
      {"smiles": "O=C(NCC1CCN(Cc2cccc(Cl)c2)CC1)Nc1ccc(F)c(Cl)c1", "survival": "55%"},
      {"smiles": "O=C(NCC1CCN(Cc2cccc(Cl)c2)CC1)Nc1cc(Cl)ccc1Cl", "survival": "17% (active)"},
      {"smiles": "Cc1ccc(CN2CCC(CNC(=O)Nc3ccccc3F)CC2)cc1", "survival": "113%"},
      {"smiles": "Cc1ccc(NC(=O)NCC2CCN(Cc3cccc(Cl)c3)CC2)cc1Cl", "survival": "-5% (active)"},
      {"smiles": "O=C(NCC1CCN(Cc2ccccc2F)CC1)Nc1ccc(F)c(Cl)c1", "survival": "100%"},
      {"smiles": "Cc1ccc(CN2CCC(CNC(=O)Nc3cccc(Cl)c3C)C2)cc1", "note": "(stereo not drawn)", "survival": "75%"},
      {"smiles": "COc1ccc(Cn2ccnc2SCC(=O)Nc2ccc3c(c2)OCCO3)cc1", "survival": "94%"},
      {"smiles": "CCCN(CCC)C(=O)c1cc2c(=O)n3cccc(C)c3nc2s1", "survival": "56%"},
      {"smiles": "CCCCN(CCCC)C(=O)c1cc2c(=O)n3ccccc3nc2s1", "survival": "39% (active)"},
      {"smiles": "CCCCN(CC)C(=O)c1cc2c(=O)n3ccccc3nc2n1C", "survival": "50%"},
      {"smiles": "Cc1cccn2c(=O)c3cc(C(=O)NC(C)(C)C)n(C)c3nc12", "survival": "61%"},
      {"smiles": "CCCN(CCC)C(=O)c1cc2c(=O)n3cccc(C)c3nc2n1C", "survival": "62%"},
      {"smiles": "O=C(NCc1ccc(F)cc1)c1cc2c(=O)n3ccccc3nc2s1", "survival": "140%"},
      {"smiles": "CCCCN(CC)C(=O)c1cc2c(=O)n3cccc(C)c3nc2n1C", "survival": "56% (active)"},
      {"smiles": "Cc1cccn2c(=O)c3cc(C(=O)NC(C)C)n(C)c3nc12", "survival": "53% (active)"},
      {"smiles": "CCCCN(CC)C(=O)c1cc2c(=O)n3cccc(C)c3nc2s1", "survival": "54%"},
      {"smiles": "CCCCN(CCCC)C(=O)c1cc2c(=O)n3cccc(C)c3nc2s1", "survival": "-13% (active)"},
      {"smiles": "CCCCc1ccc(NC(=O)c2cc3c(=O)n4ccccc4nc3s2)cc1", "survival": "89%"},
      {"smiles": "CCOC(=O)CNC(=O)c1cc2c(=O)n3cccc(C)c3nc2n1C", "survival": "102%"},
      {"smiles": "CCOC(=O)CSc1nc2sc3c(c2c(=O)n1-c1ccccc1)CCC(C(C)(C)C)C3", "note": "(stereo not drawn)", "survival": "58%"},
      {"smiles": "CCOc1ccc2nc(NC(=O)c3nc(SC)ncc3Cl)sc2c1", "survival": "95%"},
      {"smiles": "O=C(NCc1ccc(F)cc1)c1ccc2c(c1)N(Cc1ccc(F)cc1Cl)C(=O)CS2", "survival": "57%"},
      {"smiles": "Cc1ccc2oc(-c3cc(NC(=O)c4cccs4)cc(C)c3O)nc2c1", "survival": "138%"},
      {"smiles": "Cc1nc(N2CCCC2)c2c(C(=O)N3CCN(c4cc(Cl)ccc4C)CC3)c(C)oc2n1", "survival": "102%"},
      {"smiles": "COC(=O)C(C)n1cnc2sc3c(c2c1=O)CCCC3", "note": "(stereo not drawn)", "survival": "92%"},
      {"smiles": "Cc1ccc(NC(=O)CCNS(=O)(=O)c2ccc(Br)s2)cc1", "survival": "50% (active)"},
      {"smiles": "O=C(CSc1nc(-c2cccs2)cc(C(F)(F)F)n1)Nc1ccccc1Cl", "survival": "121%"},
      {"smiles": "COc1ccccc1CNC(=O)c1cc(S(=O)(=O)N2CCCCCC2)cn1C", "survival": "113%"},
      {"smiles": "Cc1ccc(C(=O)NCC(c2cccs2)S(=O)(=O)c2cccs2)cc1C", "note": "(stereo not drawn)", "survival": "78%"},
      {"smiles": "CC(C)OCCCN(Cc1ccco1)C(=O)c1cc2c(s1)-c1ccccc1OC2", "survival": "-5% (active)"},
      {"smiles": "CCOC(=O)Nc1ccc(C(=O)OC)cc1", "survival": "75%"},
      {"smiles": "CCc1ccc(NC(=O)CCc2c(C)nc3nc(-c4cc(OC)cc(OC)c4)nn3c2C)cc1", "survival": "111%"},
      {"smiles": "COc1ccc(NC(=O)COc2ccc(-c3nn(C)c(=O)c4ccccc34)cc2)cc1", "survival": "75%"},
      {"smiles": "COc1cccc(-c2csc(N3CCN(C(=S)NCc4ccco4)CC3)n2)c1", "survival": "91%"},
      {"smiles": "COC(=O)NCC(c1cccnc1)N1CCN(c2ccc(F)cc2)CC1", "note": "(stereo not drawn)", "survival": "83%"},
      {"smiles": "Cc1cccc(CCn2c(=O)c3ccccc3n(CC(=O)Nc3ccccc3F)c2=O)c1", "survival": "76%"},
      {"smiles": "COc1ccc(OCC(O)Cn2c(=N)n(CCN3CCCCC3)c3ccccc32)cc1", "note": "(stereo not drawn)", "survival": "46%"},
      {"smiles": "CCOc1ccccc1NC(=O)c1cc(S(=O)(=O)NC2CCCC2)ccc1F", "survival": "81%"},
      {"smiles": "Cc1ccc(S(=O)(=O)c2cn(Cc3ccccc3)c3cc(N4CCCC4)c(F)cc3c2=O)cc1", "survival": "71%"},
      {"smiles": "Nc1c(-c2nc(-c3ccc(Cl)cc3)no2)nnn1-c1ccc(C(F)(F)F)c(Cl)c1", "survival": "75%"},
      {"smiles": "O=C(c1cc2sccc2n1Cc1ccccc1)N(Cc1ccco1)Cc1cccs1", "survival": "96%"},
      {"smiles": "O=C(NCc1ccccc1Cl)c1ccc(CS(=O)(=O)c2ccc(Br)cc2)o1", "survival": "127%"},
      {"smiles": "Cc1ccc(C)c(N2CCN(C(=O)NCc3noc4ccccc34)CC2)c1", "survival": "51%"},
      {"smiles": "COc1ccc(NC(=O)CCS(=O)(=O)c2nc(-c3ccc4c(c3)OCO4)cc(C(F)(F)F)n2)cc1OC", "survival": "79%"},
      {"smiles": "COc1ccc(-c2nnc(SCC(=O)NC3CCCC3)nc2-c2ccc(OC)c(OC)c2)cc1OC", "survival": "47% (active)"},
      {"smiles": "O=C(Nc1cc(C(F)(F)F)ccc1Cl)c1cc(-c2cccs2)nc2ccccc12", "survival": "86%"},
      {"smiles": "CCC(C)(C)C(=O)Nc1ccc(Cl)cc1", "survival": "93%"},
      {"smiles": "O=C(Nc1cccc(-c2nc3cccnc3s2)c1)c1cccc(Br)c1", "survival": "32% (active)"},
      {"smiles": "CCc1nn(CC(=O)N2CCN(c3cccc(OC)c3)CC2)c(=O)c2cc3occc3n12", "survival": "91%"},
      {"smiles": "Cc1ccc(Nc2nc3ccccc3c3nncn23)cc1C", "survival": "-4% (active)"},
      {"smiles": "CCOC(=O)c1cc(OC(=O)c2ccc(OC)cc2)n(-c2ccccc2)n1", "survival": "59% (active)"},
      {"smiles": "COc1cccc(NC(=O)Cn2c(=O)n(CC(=O)NCc3ccc(C)cc3)c(=O)c3sccc32)c1", "survival": "77%"},
      {"smiles": "Cc1cc(=O)n(Cc2ccccc2Cl)c2c1c(C)nn2-c1ccccc1", "survival": "100%"},
      {"smiles": "Cc1ccc(NC(=O)c2ccco2)cc1NC(=O)CSc1ncnc2sc3c(c12)CCC3", "survival": "54%"},
      {"smiles": "CCN1CCN(c2cc(C)c3cc(NC(=O)c4cccc(C(F)(F)F)c4)ccc3n2)CC1", "survival": "63%"},
      {"smiles": "Cc1nc2ccn(Cc3cccs3)c(=O)c2cc1C(=O)NCc1ccccc1", "survival": "78%"},
      {"smiles": "COc1cccc(NC(=O)CSc2nc3ccccc3n2C)c1", "survival": "37% (active)"},
      {"smiles": "CCOc1ccccc1NC(=O)C1CCN(S(=O)(=O)c2c(C)noc2/C=C/c2ccco2)CC1", "survival": "72%"},
      {"smiles": "CCC(C)NC(=O)c1ccccc1NC(=O)CN1C(=O)c2cccc3cccc1c23", "note": "(stereo not drawn)", "survival": "50%"},
      {"smiles": "COc1ccc(C)cc1NC(=O)C(NS(=O)(=O)c1cccs1)c1ccccc1", "note": "(stereo not drawn)", "survival": "11% (active)"},
      {"smiles": "O=C(COc1ccccc1)Nc1ccccc1C(=O)OCc1cc(=O)n2nc(C3CC3)sc2n1", "survival": "89%"},
      {"smiles": "Cc1c(C(=O)NCc2cccc(Cl)c2)sc2ncnc(N(C)C3CCCCC3)c12", "survival": "101%"},
      {"smiles": "CCc1cccc(NC(=O)CC2Oc3ccc(C)cc3NC2=O)c1", "note": "(stereo not drawn)", "survival": "79%"},
      {"smiles": "O=C(NC1CCN(C(=O)Nc2cccc(F)c2)CC1)c1ccco1", "survival": "88%"},
      {"smiles": "Cc1ccc(N2CC(NC(=O)CCc3ccccc3)CC2=O)cc1C", "note": "(stereo not drawn)", "survival": "101%"},
      {"smiles": "Cc1nn(-c2ccccc2)c(OC(=O)c2ccc(Cl)cc2)c1S(=O)(=O)c1ccccc1", "survival": "79%"},
      {"smiles": "Cc1ccc(NC(=O)CN2CCCN(Cc3cc(C)ccc3C)S2(=O)=O)c(Cl)c1", "survival": "81%"},
      {"smiles": "Cc1ccc(NC(=O)NCCOCCn2c(=O)oc3ccccc32)c(C)c1", "survival": "70%"},
      {"smiles": "CCOC(=O)c1ccc(NC(=O)c2csc3c2CCCCC3)cc1", "survival": "39% (active)"},
      {"smiles": "CCCS(=O)(=O)c1c(S(=O)(=O)CCC)c2cc(C(C)(C)C)ccn2c1C(=O)c1ccccc1", "survival": "118%"},
      {"smiles": "CCCCNc1nc2c(S(=O)(=O)c3ccc(C)cc3)nnn2c2ccsc12", "survival": "114%"},
      {"smiles": "COc1ccc(CCNC(=O)CSc2nc3ccccc3nc2Cc2ccc(C)cc2)cc1OC", "survival": "35% (active)"},
      {"smiles": "O=C(Nc1cccc(F)c1)c1ccc2oc(=O)n(Cc3ccccc3)c2c1", "survival": "70%"},
      {"smiles": "Cc1ccc2nc(-c3ccc(NC(=O)COc4ccccc4)cc3)sc2c1", "survival": "68%"},
      {"smiles": "CCOC(=O)c1ccc(NC(=O)Cc2noc3ccc(C)cc23)cc1", "survival": "45% (active)"},
      {"smiles": "CCOc1ccc(-c2nnc(SCC(=O)NCc3ccccc3)nc2-c2ccc(OCC)c(OC)c2)cc1OC", "survival": "80%"},
      {"smiles": "Cn1nnc2c(NCc3c(F)cccc3F)ncnc21", "survival": "80%"},
      {"smiles": "O=C(Nc1sc2c(c1C(=O)NCC1CCCO1)CCC2)c1cc(=O)c2ccccc2o1", "note": "(stereo not drawn)", "survival": "66%"},
      {"smiles": "Cc1nc2ccn(Cc3ccccc3)c(=O)c2cc1C(=O)N1CCN(c2ccc(F)cc2)CC1", "survival": "95%"},
      {"smiles": "CCCCN(CC)C(=O)C1CCC(CNS(=O)(=O)c2cccc3nsnc23)CC1", "note": "(stereo not drawn)", "survival": "83%"},
      {"smiles": "CCCCNC(=O)c1cnn2c(C)c(Cc3c(C)cc(C)cc3C)c(C)nc12", "survival": "102%"},
      {"smiles": "CN(Cc1ccccc1)c1nc(-c2ccc(F)cc2)cc(C(F)(F)F)n1", "survival": "72%"}
    ]}
  ]
}
